Compounds with a hit are over-represented: about 1.7% of the library has one in this group of screens.
ZTA DNA inh: counter-screen for EBNA-1 inhibitors: inhibitors of Epstein-Barr virus ZTA; P03206; ZTA-DNA binding, fluorescence polarization; inhibition, % at 11 µM; 0.15% of 320,000 active; AID 2234; in the data active = inhibition above about 33%
Target sequence (P03206 whole entry, looked up): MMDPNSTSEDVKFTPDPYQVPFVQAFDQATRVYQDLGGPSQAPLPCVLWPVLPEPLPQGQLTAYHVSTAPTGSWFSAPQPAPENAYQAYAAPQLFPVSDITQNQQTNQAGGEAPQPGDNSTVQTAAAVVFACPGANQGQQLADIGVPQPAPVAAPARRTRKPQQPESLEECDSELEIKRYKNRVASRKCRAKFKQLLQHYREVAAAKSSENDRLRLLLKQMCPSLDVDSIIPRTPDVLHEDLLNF
LYPLA1 counter: LYPLA1 inhibitors, primary screen, counter-screen for PME1 inhibitor project, biochemical, fluorescence polarization, FP-Rh probe ABPP; Acyl-protein thioesterase 1 (Homo sapiens), O75608; recombinant LYPLA1; inhibition, % at 5.9 µM; 0.16% of 320,000 active;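 active = inhibition above the mean of all tested compounds plus 3 SD, set per campaign, cut at about 14% in these data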;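 note: inhibitors block serine hydrolase probe labeling of LYPLA1 so polarization falls; 0% = enzyme with DMSO and 100% = wells lacking LYPLA1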
PAD4 inh: human PAD4 inhibitors, primary screen, biochemical, fluorescence polarization, 1536-well format | recombinant PAD4, RCA probe fluorescence polarization | 0.41% of 330,000 active | inhibition, % at 6.36 µM | AID 485272, 2010;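 active = percent inhibition above a cutoff equal to the mean of all tested compounds plus 3 SD, cut at about 15% in these data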;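 note: 0% = PAD4 with RCA probe and DMSO and 100% = probe without PAD4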
LYPLA2 inh: LYPLA2 inhibitors, primary screen, counter-screen for PME1 inhibitor project, biochemical, fluorescence polarization, FP-Rh probe ABPP | Acyl-protein thioesterase 2 (Homo sapiens), O95372 | recombinant LYPLA2 | inhibition, % at 5.9 µM | 0.38% of 320,000 active;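 active = inhibition above the screen-wide mean plus 3 SD, limit set per campaign, cut at about 26% in these data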;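 note: 0% = LYPLA2 with DMSO and 100% = wells lacking LYPLA2 enzyme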
EBNA-1 inhibitor: EBNA-1 DNA-binding inhibitors, primary screen, biochemical, fluorescence polarization. inhibition, % at 14.8 µM. 0.34% of 300,000 active; in the data active = inhibition above about 28%
GSTO1 inh: inhibitors of recombinant GSTO1, primary screen, counter-screen for RBBP9 inhibitor project, biochemical, fluorescence polarization. 1.1% of 300,000 active. activity-based probe fluorescence polarization. inhibition, % at 5.96 µM;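 active = inhibition above the campaign mean inhibition plus 3 SD, cut at about 35% in these data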;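 note: 0% = GSTO1-1 with DMSO and 100% = wells lacking GSTO1-1 enzyme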
Target sequence (P78417 whole entry, looked up): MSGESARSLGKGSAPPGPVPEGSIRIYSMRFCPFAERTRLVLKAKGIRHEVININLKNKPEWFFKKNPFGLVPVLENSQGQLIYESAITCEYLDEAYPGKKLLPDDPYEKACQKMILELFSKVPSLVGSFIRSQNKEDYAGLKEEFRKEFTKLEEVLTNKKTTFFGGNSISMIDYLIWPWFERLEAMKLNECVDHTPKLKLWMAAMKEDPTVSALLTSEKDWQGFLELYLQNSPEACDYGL
LYPLA2 conf: LYPLA2 inhibitors, retest, confirmation, counter-screen for PME1 inhibitor project, biochemical, fluorescence polarization, FP-Rh probe ABPP | shares compounds with LYPLA2 inh | recombinant LYPLA2 | inhibition, % at 5.9 µM | 72% of 1,100 active | AID 2232, 2010;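 active = mean inhibition across replicates above the hit cutoff set in the primary screen, cut at about 26% in these data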;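 note: blocked labeling of the enzyme by serine hydrolase FP-Rh probe lowers polarization; 0% = enzyme with DMSO and 100% = wells lacking LYPLA2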
LYPLA2 ABPP: LYPLA2 inhibitors in proteome, late-stage follow-up, gel-based competitive ABPP, fluorescence, assay provider. AID 652029, 2013. shares compounds with LYPLA2 inh. 30% of 150 active. rhLYPLA2 in mouse brain proteome, gel ABPP FP-Rh. inhibition, % at 20 µM;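 active = inhibition of LYPLA2 enzyme probe labeling above about 50%, limit read from the data; inactive = inhibition below that limit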;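 note: loss of FP-Rh probe labeling of the LYPLA2 gel band measured as band density; 0% = DMSO only control band and 100% = blank gel background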
The depositor's hits bear a star; . = not tested or not shown.

SMILES	ZTA DNA inh	LYPLA1 counter	PAD4 inh	LYPLA2 inh	EBNA-1 inhibitor	GSTO1 inh	LYPLA2 conf	others
CCOc1ccccc1N1CCN(C(=O)c2ccc(OCC(=O)N3CCOCC3)c(OC)c2)CC1	0	-1	-1	3	8	4	.
O=C(c1cccc(Br)c1)N1CCN(c2cnn(-c3ccccc3)c(=O)c2Cl)CC1	5	6	-3	28*	11	10	15
O=C(c1ccoc1)N1CCCC(N2CCN(c3cccc(C(F)(F)F)c3)CC2)C1 (stereo not drawn)	10	8	-9	17	7	2	.
CC(=O)NN1C(=O)c2ccc(Oc3ccc([N+](=O)[O-])cc3)cc2C1=O	1	0	-3	4	5	1	.
CC(NC(=O)c1ccc(NC(=O)CC2SC(N3CCCC3)=NC2=O)cc1)c1ccccc1 (stereo not drawn)	-3	2	-2	9	.	.	.
CCOC(=O)c1ccc(NC(=O)NCc2cccnc2)cc1	5	-5	3	-10	5	0	.
C/C(=N\NC(=O)CSCc1ccccc1Br)c1cccc([N+](=O)[O-])c1	10	2	-2	1	-3	-1	.
O=C(O)CN1C(=O)/C(=C\c2cccc(OCc3ccc(Cl)cc3)c2)SC1=S	10	-3	1	28*	-1	9	27*
CCOC(=O)Cc1nnc(NC(=O)CSc2ccc(C)cc2)s1	1	-7	-5	-4	4	4	.
CC(=O)Nc1ccc(N2CCN(c3ccc(C(F)(F)F)cn3)CC2)nc1	-22	4	4	52*	-5	0	51*	LYPLA2 ABPP=27
O=C(CN1C(=O)NC2(CCCC2)C1=O)Nc1ccc(S(=O)(=O)N2CCOCC2)cc1	-1	4	-2	30*	6	-3	1
COc1cccc(S(=O)(=O)NCc2ccc(C(=O)N3CCN(c4ccccc4OC)CC3)cc2)c1	-5	0	-6	58*	4	1	70*	LYPLA2 ABPP=34
COc1ccc(-n2c(C)cc(C(=O)Cn3nnc4ccccc4c3=O)c2C)cc1	6	-1	-1	27*	-6	10	20
COC(=O)c1c(NC(=O)CN2CCN(c3ncccn3)CC2)sc(C(N)=O)c1C	-9	1	-1	31*	-6	9	0
O=C(Cc1ccc(Cl)cc1)Nc1cccc(S(=O)(=O)N2CCCCC2)c1	-5	-13	-1	-16	.	.	.
COc1ccc(CNC(=O)C2CCC(CNS(=O)(=O)c3cccc4nsnc34)CC2)cc1 (stereo not drawn)	-12	0	-1	10	13	1	.
Cc1ccc(C(=O)N2CCCC(N3CCN(c4cccc(C(F)(F)F)c4)CC3)C2)s1 (stereo not drawn)	0	10	0	42*	8	-8	39*
O=C(NCc1ccccn1)c1ccc(OC2CCN(Cc3cccs3)CC2)cc1	-2	-2	5	28*	-3	-4	6
CCn1c(-c2ccccn2)nc2cc(S(=O)(=O)N(C)C)ccc21	-5	3	-4	3	9	-5	.
CC1=C/C(=C(\c2ccc(O)c(C)c2)c2ccccc2S(=O)(=O)O)C=CC1=O	-12	0	4	4	-3	10	.
COc1ccc2c(Cn3cnc4cc([N+](=O)[O-])ccc4c3=O)cc(=O)oc2c1	-1	11	-8	31*	-6	10	22
Cc1cc(C)n(Cc2ccc(C(=O)N/N=C/c3ccc(-c4ccc([N+](=O)[O-])cc4)o3)o2)n1	3	5	-7	28*	4	36*	27*
Cc1ccc(NC(=O)CSc2nnc(CN3CCOCC3)n2C)cc1C	7	-1	-4	-2	-6	4	.
COC(=O)CCC(=O)OC1(C)C(=O)C2=CN(CCc3c[nH]c4ccccc34)C(c3ccc(OC)cc3)=CC2=C(Br)C1=O (stereo not drawn)	-2	-1	-7	-6	5	21	.
Cn1c(C(=O)N2CCN(c3cccc(C(F)(F)F)c3)CC2)cc2sccc21	-2	3	6	27*	-4	2	24
SMILES	ZTA DNA inh	LYPLA1 counter	PAD4 inh	LYPLA2 inh	EBNA-1 inhibitor	GSTO1 inh	LYPLA2 conf	others
CCc1cc(C(=O)N2CCCC(N3CCN(c4cccc(C(F)(F)F)c4)CC3)C2)n(C)n1 (stereo not drawn)	11	11	1	81*	-3	4	74*	LYPLA2 ABPP=43
CCC(=O)NC(=S)Nc1ccc(N2CCN(C(=O)c3ccc(Cl)cc3)CC2)cc1	3	2	-2	29*	-4	-12	36*
CC(C)N(CCCNC(=O)c1nn(C)c2c1CS(=O)(=O)c1ccccc1-2)Cc1ccccc1	22	1	-7	7	10	2	.
Cc1cc(N2CCN(c3ccc(C(F)(F)F)cc3[N+](=O)[O-])CC2)c2ccccc2n1	5	2	-2	29*	-5	0	26*
O=[N+]([O-])c1cc(-n2cnnn2)ccc1N1CCC(Cc2ccccc2)CC1	1	2	-3	28*	-2	-1	34*
Cc1ccc(OCC(=O)N2CCCCC2C)c([N+](=O)[O-])n1 (stereo not drawn)	.	.	1	.	.	.	.
COc1ccc(N2CCN(CCCNC(=O)Cn3c(=O)c4cccn4c4ccccc43)CC2)cc1	-10	2	-3	14	6	3	.
COc1ccc(N2CCN(C(=O)c3ccc(CNc4c(N5CCOCC5)c(=O)c4=O)cc3)CC2)cc1	15	1	-2	52*	-2	0	58*	LYPLA2 ABPP=35
O=C(c1ccc(CNc2c(N3CCCC3)c(=O)c2=O)cc1)N1CC=C(c2ccccc2)CC1	-2	12	2	47*	-3	8	52*	LYPLA2 ABPP=21
O=C(O)c1ccc(CN2C(=O)c3ccc(Oc4ccc([N+](=O)[O-])cc4)cc3C2=O)cc1	1	-5	-11	59*	-4	7	66*	LYPLA2 ABPP=59*
COc1ccc(NC(=O)c2ccc(-c3nn(C)c(=O)c4ccccc34)cc2)cc1C(N)=O	-3	3	1	8	9	6	.
COc1ccc(C(=O)CCC(=O)N2CCN(c3ccc([N+](=O)[O-])cc3)CC2)cc1	4	0	-4	29*	-15	-1	19
